The campaign covered roughly 290,000 compounds. About 60 (0.02%) were called active. Roughly 1% stayed inconclusive and do not appear here. How the calls were made is not given here. The list is a sample of the results. Potency and affinity values are given separately.
Test: inhibition of WNV-induced cytopathic effect – cell-based, CPE readout (AID 1621)
Conditions: West Nile virus-infected cells, at 10 µM, stronger effect = higher value

CPE inhibition, inactive:
Cc1ccc(-c2cc(C(=O)NCCCN3CCOCC3)c3ccccc3n2)cc1C 0.07%
CCOc1ccc(-c2cc(C(=O)NCCCN3CCCC3)c3ccccc3n2)cc1 11.7%
O=C(NCc1ccc(F)cc1)C1CCCN(S(=O)(=O)c2ccc(-n3cnnn3)cc2)C1 (configuration not stated) 0.7%
CN(C)CCCN1c2ccccc2CCc2ccc(Cl)cc21 -0.38%
CN(C)CCCN1c2ccccc2CCc2ccccc21 -0.69%
COc1ccc(/C=C/C(=O)OCC(=O)NCc2ccco2)c(OC)c1 -0.46%
CCC(C)C(=O)N1CCCC(c2nc(-c3cccs3)no2)C1 (configuration not stated) -0.34%
COc1ccccc1OCCn1cc(/C=N/NC(N)=S)c2ccccc21 -0.18%
Cc1cccc(-n2c(SCC(=O)O)nc3sc4c(c3c2=O)CCCC4)c1 0.2%
C[C@@H]1C[C@@H]2OC(=O)[C@]3(C)[C@H]2[C@@H](OC3(C)O)[C@]2(C)C(=O)C=C[C@H]12 (some centres not stated) 1.25%
CCOC(=O)C1CCN(C(=S)Nc2cc(OC)c(OC)cc2C(=O)OC)CC1 0.82%
Cc1ccccc1CN1C(=O)c2ccccc2S(=O)c2ccc(C(=O)NCCCN3CCOCC3)cc21 (configuration not stated) -0.39%
O=C(NCCCN1CCCC1)c1ccc2c(c1)N(Cc1ccccc1F)C(=O)c1ccccc1S2=O (configuration not stated) -0.62%
Cc1ccc(-c2csc(N3CCN(c4cc5c(cc4Cl)nc(C)n5CCN4CCCCC4)CC3)n2)cc1 0.49%
O=[N+]([O-])c1ccc(C(O)CSC(=S)N2CCCCC2)cc1 (configuration not stated) -0.96%
CCN1CCN(c2ccc(S(=O)(=O)N3CCCCC3)cc2NC(=O)Cc2c(F)cccc2Cl)CC1 0.49%
CCN1CCN(c2ccc(S(=O)(=O)N3CCCCC3)cc2NC(=O)Cc2ccc(OC)cc2)CC1 0.99%
COc1ccc(Cl)cc1C(=O)NCCCSc1ccccc1 -1.17%
COc1ccc(CNC(=O)CCN2C(=O)c3ccncc3C2=O)cc1OC 0.59%
COc1cc(-c2nc(C(=O)NC3CCCCC3)cc3c2[nH]c2ccccc23)cc(OC)c1OC 1.01%
N=c1c(C(=O)NCCN2CCOCC2)cc2c(=O)n3ccccc3nc2n1Cc1ccc(F)cc1 0%
Cc1cccn2c(=O)c3cc(C(=O)NCCN4CCOCC4)c(=N)n(CCN4CCOCC4)c3nc12 -0.04%
CN1C(=O)c2ccc(C(=O)NCc3ccco3)cc2C1=O 1.39%
c1ccc(Sc2ncnc3c2oc2ccccc23)nc1 1.08%
CC(/C=N/n1cnnc1)=C\c1ccccc1 -0.2%
ClC(/C=N/n1cnnc1)=C/c1ccccc1 2.95%
Cc1ccc2nc(Nc3ccccc3)c(C=O)c(=O)n2c1 -0.78%
CCN(CC)C(=O)Nc1c(C)n(C)n(-c2ccccc2)c1=O 0.37%
CCOC(=O)c1c(CN2CCOCC2)n(-c2ccccc2)c2cc(Br)c(O)cc12 1.59%
CCOC(=O)c1c(CN2CCN(C)CC2)n(-c2ccccc2)c2cc(Br)c(O)cc12 0.39%
COc1ccc(CCN(C)C(=O)c2cccc(S(=O)(=O)NCc3ccccc3)c2)cc1OC -1.05%
O=C1N[C@@H](Cc2ccccc2)C(=O)N2[C@@H]1C[C@@]1(Br)c3ccccc3N(S(=O)(=O)c3ccccc3)[C@@H]21 -0.59%
CC(C)c1cc(C(C)C)c(S(=O)(=O)N2c3ccccc3[C@@]3(Br)C[C@H]4C(=O)N[C@@H](Cc5ccccc5)C(=O)N4[C@@H]23)c(C(C)C)c1 2.08%
CCOC(=O)c1c(C)c(C(=O)NCc2cccs2)c(C)n1CC -0.75%
Fc1cccc(Cl)c1Cn1nnc2c(N3CCC4(CC3)OCCO4)ncnc21 0.17%
COc1ccc(C(=O)Oc2ccc3c(c2)OCO3)cc1OC 0.51%
COc1cc2c(O)c3c(c(-c4ccc5c(c4)OCO5)c2cc1OC)C(=O)OC3 12.1%
Cc1nn(Cc2ccccc2Cl)c2sc(C(=O)OC3CCCC3=O)cc12 (configuration not stated) -0.34%
O=C(NCC(c1cccnc1)N1CCOCC1)NC1CCCCC1 (configuration not stated) 0.45%
COC(=O)c1c(-c2ccc(C)cc2)csc1NC(=O)c1c(-c2ccccc2)noc1C 0.29%
CCOC(=O)c1c(-c2ccc(F)cc2)csc1NC(=O)c1c(-c2ccccc2)noc1C -0.66%
COc1cc(C(=O)N2CCCN(c3nc4cc(C)ccc4cc3C#N)CC2)cc(OC)c1OC 0.84%
COCCCNC(=S)N1CCCN(c2nc3cc(C)ccc3cc2C#N)CC1 -0.77%
COc1cc(-c2csc(NC3CCCCC3)n2)cc(OC)c1OC -0.66%
COc1ccc(/C=C2\SC(=S)N(NS(=O)(=O)c3ccc(C)cc3)C2=O)c(OC)c1 -0.03%
O=C(CN1CCOCC1)Nc1nc(-c2ccc(Cl)cc2)cs1 -0.54%
N=C1C(c2nc(-c3ccc(F)cc3)cs2)=C(O)CN1CCCN1CCOCC1 2.36%
CNc1nc2ccccc2n1CC(=O)c1ccccc1 -1.12%
Cc1cccc(NC(=O)CCN2CCOCC2)c1 0.1%
CCOC(=O)c1sc(=NC(=O)c2cccs2)n(C)c1C 0.29%
CCN(CCCNC(=O)c1cc2c(-c3cccc(OC)c3)nn(C)c2s1)Cc1ccccc1 11.5%
CCN(CC)CCNC(=O)c1cc2c(-c3cccc(OC)c3)nn(C)c2s1 10.3%
Cc1c(C(=O)c2ccc(Cl)c([N+](=O)[O-])c2)c2ccccn2c1CCC#N 0.29%
O=C(CN1C(=O)NC2(CCCCCC2)C1=O)Nc1ccc(S(=O)(=O)N2CCOCC2)cc1 0.5%
CSCCC(N=Cc1c(O)n(-c2ccc(F)cc2)c(=O)[nH]c1=O)C(=O)O (configuration not stated) 0.06%
COc1ccc(-c2csc(N(CCCN(C)C)C(=O)c3cccs3)n2)cc1 0.38%
COc1ccc(-c2csc(N(CCCN(C)C)C(=O)c3ccccc3F)n2)cc1 -0.14%
